In PubChem BioAssay AID493192 (National Center for Advancing Translational Sciences (NCATS), 2011):
Inconclusive results are not listed. Entries that show only a call come without a potency. Active and inactive are the calls of the source. Calls follow the shape of the dose curve; as a rule, active = well fitted activation curve with a large enough effect; inconclusive = small, poorly fitted or top-dose-only effect; inactive = no such curve, though single readings can be large or run the other way.

Experiment: qHTS Assay for Identifying a Potential Treatment of Ataxia-Telangiectasia: Hit Validation;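 also: phospho-KAP1 level by AlphaLISA as a proxy for ATM-like kinase activity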
Conditions: Ataxia-telangiectasia cell-based hit validation qHTS, in ATM-null A-T patient fibroblasts; series mostly up to 76.9 µM
Summary of the method: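 KAP-1 phosphorylation was read by AlphaLISA as a measure of ATM-like activity in ATM-null F2112 fibroblasts. Compounds spanned up to 76.7 uM final, with 60 min exposure at 37C and a 6 hr detection incubation at 25C.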
Potency is read from the fitted curve at half-maximal effect.

CNC(=S)N(CCO)Cc1cc2cc3c(cc2[nH]c1=O)OCCO3
Potency: inactive

CC(=O)Nc1ccc(NC2=C(Cl)C(=O)c3ccccc3C2=O)cc1
Potency: inactive

COc1ccc2c(c1)cc(C(=O)N[C@H](C(=O)N1CCC(C(=O)O)CC1)C(C)C)n2C
Potency: inactive

CCn1c(N2CCN(CC(=O)c3c[nH]c4ccccc34)CC2)nc2c1c(=O)[nH]c(=O)n2C
Potency: inactive

Cc1ccccc1S(=O)(=O)Oc1ccc2ccc(O)cc2c1
Potency: inactive

COc1cc(/C=C2\SC(=S)N(C(C(=O)O)c3ccccc3)C2=O)ccc1O (stereo unspecified)
Potency: inactive

COc1ccc(NCc2cc(=O)oc3cc(NC(C)=O)ccc23)cc1
Potency: inactive

O=C(CCCC(=O)N1CCCC1)N1CCCC1
Potency: inactive

Cc1ccc(C(=O)c2c(C)oc3c2C(=O)C(=O)c2ccccc2-3)cc1
Potency: 26 µM (active)

OC(COC(c1ccc(F)cc1)c1ccc(F)cc1)CN1CCCC1 (stereo unspecified)
Potency: inactive

CCOC(=O)N1CCN(c2nc(N(c3ccccc3)c3ccccc3)nc(-n3ccnc3)n2)CC1
Potency: inactive

O=C1NC(=Nc2ccccc2)CS1
Potency: inactive

O=C(C[n+]1cccc2ccccc21)c1ccc(NC(=O)c2ccccc2)cc1
Potency: inactive

COc1ccc(N2CCN(C(=O)c3cc4cc(Cl)ccc4[nH]3)CC2)cc1
Potency: inactive

COc1ccccc1C1CCN(C(=O)c2ccc(Cl)cc2)CC1
Potency: inactive

CCOC(=O)CN(C(=O)CSc1nnc(COc2ccc(OC)cc2)n1CC)c1ccccc1
Potency: inactive

O=C(O)CCCC(=O)N1N=C(c2ccccc2)CC1c1cccs1 (stereo unspecified)
Potency: inactive

Cc1ccnc(NC(=O)c2ccccc2NC(=O)c2ccccc2)c1
Potency: inactive

O=[N+]([O-])c1ccc(F)cc1F
Potency: 29.2 µM (active)

C=CCC(CC)C(=O)NC(=O)N1CCCc2ccccc21 (stereo unspecified)
Potency: inactive

O=c1c2cc(Br)ccc2nc(-c2ccccc2)n1O
Potency: inactive

NC(=O)c1cc2ccccc2o/c1=N/NC(=O)c1cccc(F)c1
Potency: inactive

COc1ccc(Cl)cc1NC(=O)C[n+]1cccc(C)c1
Potency: inactive

CN(CCc1ccccn1)C(=O)c1cc(COc2ccc(F)cc2F)on1
Potency: inactive

CC1(C)CC2(CCO1)OC(=O)CC2C(=O)Nc1c(Cl)cccc1Cl (stereo unspecified)
Potency: inactive

COc1cccc(CNC(=O)C(CC(C)C)NC(=O)c2ccccc2C)c1 (stereo unspecified)
Potency: inactive

COc1ccc(C(CNC(=O)C(Cc2ccccc2)NC(N)=O)N(C)C)cc1 (stereo unspecified)
Potency: inactive

CCN(c1ccccc1)S(=O)(=O)c1ccc(Cl)c(C(=O)N(CC2CCCO2)C2CCS(=O)(=O)C2)c1 (stereo unspecified)
Potency: inactive

O=C(O)c1ccc(C2Nc3ccccc3C(=O)N2Cc2ccccc2)cc1 (stereo unspecified)
Potency: inactive

COC(=O)c1ccc2[nH]c3cccc(/C(=C/c4ccccc4)c4ccccc4)c3c2c1
Potency: inactive

O=c1c(-c2ccc(Cl)cc2)c[nH]n1-c1ccccc1
Potency: inactive

N=c1ccn(Cc2ccc([N+](=O)[O-])cc2)cc1
Potency: inactive

COCCCNC(=O)c1c[nH]c2ccc(S(=O)(=O)N(C)c3ccccc3C)cc2c1=O
Potency: inactive

COc1ccc2c(c1)c(N=NC(N)=S)c(O)n2CC(=O)c1ccccc1
Potency: inactive

CCC(C)N1C(=S)SC(C)(C)C1N(O)C(=O)NC1CCCCC1 (stereo unspecified)
Potency: inactive

COc1ccccc1C(=O)NC(=O)Nc1cccc(Cl)c1
Potency: inactive

CCN(CC)c1ccc2c(Cl)c(Br)c(=O)oc2c1
Potency: 36.8 µM (active)

Cc1cc(C)c2c(Cn3ccnc3)cc(=O)oc2c1
Potency: inactive

O=C(C[n+]1ccc2c(c1)nnn2-c1ccccc1)c1ccc(Cl)cc1
Potency: inactive

N#CCN1C(=O)C(=O)N(Cc2cccc(Cl)c2)C1=O
Potency: inactive

CC(C)c1ccc(-c2cc(C(=O)N3CCOCC3)c3cc(Br)ccc3n2)cc1
Potency: inactive

CCC(C)NC(=O)c1cn(CCOC)c(=O)c2c1c1ccccc1n2C (stereo unspecified)
Potency: inactive

CCOC(=O)C1=C(O)C(=O)N(Cc2ccccc2)C1
Potency: inactive

C=C(C)n1c(=O)n(Cc2ccccc2C)c2ccccc21
Potency: inactive

COc1ccc(-c2nc3n(c2C)Cc2ccccc2-3)cc1
Potency: inactive

CC(C)CN(CC(C)C)C(=O)c1cc2c(=O)n3ccccc3nc2s1
Potency: inactive

CN(C)c1ccc2nc3ccc(=[N+](C)C)cc-3sc2c1
Potency: 14.6 µM (active)

CCOC(=O)c1ccccc1NC(=O)c1ccc2nc[nH]c2c1
Potency: inactive

COc1ccc(NC(=O)C2CC2)cc1OC1CCCC1
Potency: inactive

O=C(c1ccc(F)cc1)c1ccc(N2CCCCC2)cc1
Potency: 29.2 µM (active)

CC(C)(C)NC(=O)c1cccc2c1-c1ccccc1C2=O
Potency: inactive

CCOC(=O)c1cccc(N2C(=O)C3C4C=CC(CC4)C3C2=O)c1 (stereo unspecified)
Potency: inactive

COc1ccccc1NC(=O)C1CCCN(S(=O)(=O)c2ccc(-n3cnnn3)cc2)C1 (stereo unspecified)
Potency: inactive

COc1ccc(N(C)S(=O)(=O)c2cccc(C(=O)OCC(=O)NCc3ccccc3OC)c2)cc1
Potency: inactive

CC(=O)Nc1ccc(NC(=O)CSc2nnnn2-c2ccc(F)cc2)cc1
Potency: inactive

O=C(NC12CC3CC(CC(C3)C1)C2)c1cccc(OC(F)F)c1
Potency: inactive

CCOC(=O)c1c(CSc2ccsc2)n(C)c2cc(Br)c(O)c(CN(C)C)c12
Potency: 46.3 µM (active)

Cc1[nH]c2c(C)cccc2c1CN1CCC(CO)(Cc2ccccc2)CC1
Potency: 1.16 µM (active)

OC1(CC#CCN2CCCCC2)c2ccccc2-c2ccccc21
Potency: inactive

CC(O)[C@H]1CNC(=O)C(=O)N1CC1(c2ccccc2)CC1 (stereo partly specified)
Potency: inactive

CCOc1ccccc1CNC(=O)Cn1c(=O)oc2ccccc21
Potency: 23.2 µM (active)
